We go through 14 compounds from PubChem BioAssay (EPA / NIEHS).

For assay [1], the target named is human Peroxisome Proliferator-activated Receptor alpha (PPARa), PPARA (gene 5465) (UniProt Q07869). Description: ATG_PPARa_TRANS: Attagene TRANS-FACTORIAL HepG2 Assay for human Peroxisome Proliferator-activated Receptor alpha (PPARa) (AID 2283001).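 For AC50: potency for gain of reporter signal over DMSO so agonist or activator.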 In a few lines:
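HepG2 cells transiently transfected with multiplexed GAL4-UAS reporters driven by exogenous chimeric NR-Gal4 proteins; reporter mRNA measured after 24 h dosing. Read-out by RT-PCR, 6-FAM labelling, HpaI digestion and capillary electrophoresis; gain of signal versus DMSO.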

The target in assay [2] is human Peroxisome Proliferator-activated Receptor delta (PPARd), PPARD (gene 5467) (UniProt Q03181). Description: ATG_PPARd_TRANS: Attagene TRANS-FACTORIAL HepG2 Assay for human Peroxisome Proliferator-activated Receptor delta (PPARd) (AID 2283002). The procedure, abridged: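 HepG2 cells transiently transfected with GAL4-UAS multiplexed reporter units driven by exogenous chimeric NR-GAL4 proteins; 24 h compound exposure. Reporter mRNA measured by RT-PCR, 6-FAM primer extension, HpaI digestion and capillary electrophoresis; gain of signal fitted relative to DMSO.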

Assay [3] has as its target human Retinoic Acid Receptor beta (RARb), RARB (gene 5915) (UniProt P10826). Description: ATG_RARb_TRANS: Attagene TRANS-FACTORIAL HepG2 Assay for human Retinoic Acid Receptor beta (AID 2283004). The procedure, abridged:
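Fluorescent capillary-electrophoresis detection of GAL4-UAS reporter mRNA defines the endpoint, with induction over DMSO-treated wells scored as activity. Transiently transfected human hepatoma HepG2 cells expressing exogenous NR–Gal4 proteins are exposed to test chemicals for 24 h.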

In assay [4] the target is human Retinoic Acid Receptor gamma (RARg), RARG (gene 5916) (UniProt P13631). Description: ATG_RARg_TRANS: Attagene TRANS-FACTORIAL HepG2 Assay for human Retinoic Acid Receptor gamma (RARg) (AID 2283009). The procedure, abridged: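 Transient transfection of HepG2 with multi-reporter constructs, then 24 h chemical treatment. Total RNA isolated, reverse-transcribed, PCR-amplified, fluorescently labelled and resolved by capillary electrophoresis; activity scored as mRNA induction versus DMSO.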

Assay [5] concerns the target Peroxisome proliferator-activated receptor gamma (Homo sapiens) (UniProt P37231). Description: ATG_PPARg_TRANS: Attagene TRANS-FACTORIAL HepG2 Assay for human Peroxisome Proliferator-activated Receptor-gamma (PPARg) (AID 2283007). The procedure, abridged: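 HepG2 cells transiently transfected with multiplexed GAL4-UAS reporter units and exogenous chimeric NR-Gal4 proteins; reporter mRNA quantified after 24 h compound exposure by RT-PCR, fluorescent labelling, HpaI digestion and capillary electrophoresis; gain-of-signal fitted versus DMSO baseline.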

In assay [6] the target is Nuclear receptor subfamily 1 group I member 2 (Homo sapiens) (UniProt O75469). Description: ATG_PXR_TRANS: Attagene TRANS-FACTORIAL HepG2 Assay for human Pregnane X Receptor (PXR) (AID 2283008). In a few lines:
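HepG2 cells transiently transfected with GAL4-UAS reporter units and PXR-Gal4 chimera, exposed 24 h. Reporter mRNA quantified by RT-PCR, fluorescent labelling, HpaI digestion and capillary electrophoresis; gain of signal vs DMSO.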

For assay [7], the target named is Retinoic acid receptor alpha (Homo sapiens) (UniProt P10276). Description: ATG_RARa_TRANS: Attagene TRANS-FACTORIAL HepG2 Assay for human Retinoic Acid Receptor alpha (RARa) (AID 2283005). In a few lines:
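HepG2 transiently transfected with multiplex GAL4-UAS reporter units including a human RARa–GAL4 chimera; 24 h compound exposure. Reporter mRNA quantified by RT-PCR, 6-FAM labeling and capillary electrophoresis; gain of signal versus DMSO.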

Inconclusive results are not listed. The source made the active and inactive calls. Rule for the calls: active = hit-call score of the fitted dose curve at least 0.9, where 1 is the maximum; inconclusive = response in the unintended direction; inactive = score below 0.9.

Chain of human Retinoic Acid Receptor beta (RARb), RARB (gene 5915) (P10826 whole entry, looked up, the tested form may be a part): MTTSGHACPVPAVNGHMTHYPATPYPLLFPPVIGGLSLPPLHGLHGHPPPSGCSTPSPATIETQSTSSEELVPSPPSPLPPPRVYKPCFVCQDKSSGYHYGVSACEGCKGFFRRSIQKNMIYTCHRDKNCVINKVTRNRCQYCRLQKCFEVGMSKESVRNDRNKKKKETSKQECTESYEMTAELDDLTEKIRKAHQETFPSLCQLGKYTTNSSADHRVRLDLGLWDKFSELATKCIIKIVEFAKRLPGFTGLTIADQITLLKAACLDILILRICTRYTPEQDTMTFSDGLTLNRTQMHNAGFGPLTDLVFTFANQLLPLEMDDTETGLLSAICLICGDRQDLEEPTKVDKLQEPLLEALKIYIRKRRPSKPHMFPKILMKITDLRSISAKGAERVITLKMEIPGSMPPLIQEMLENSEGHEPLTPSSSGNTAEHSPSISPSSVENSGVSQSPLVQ
Chain of human Peroxisome Proliferator-activated Receptor delta (PPARd), PPARD (gene 5467) (Q03181 whole entry, looked up, the tested form may be a part): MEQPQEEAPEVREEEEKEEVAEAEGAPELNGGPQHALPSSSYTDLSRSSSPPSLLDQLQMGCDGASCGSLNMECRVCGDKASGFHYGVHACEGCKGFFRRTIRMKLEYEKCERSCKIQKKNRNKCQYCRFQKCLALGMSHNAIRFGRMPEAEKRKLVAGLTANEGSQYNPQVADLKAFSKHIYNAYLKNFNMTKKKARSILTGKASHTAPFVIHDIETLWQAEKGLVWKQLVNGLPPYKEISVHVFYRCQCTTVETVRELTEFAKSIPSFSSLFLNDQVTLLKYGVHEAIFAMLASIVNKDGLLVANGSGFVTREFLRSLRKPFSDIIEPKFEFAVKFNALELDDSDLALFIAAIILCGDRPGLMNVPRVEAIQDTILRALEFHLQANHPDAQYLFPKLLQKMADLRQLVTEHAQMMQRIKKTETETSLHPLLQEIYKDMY
Chain of Retinoic acid receptor alpha (Homo sapiens) (P10276 whole entry, looked up, the tested form may be a part): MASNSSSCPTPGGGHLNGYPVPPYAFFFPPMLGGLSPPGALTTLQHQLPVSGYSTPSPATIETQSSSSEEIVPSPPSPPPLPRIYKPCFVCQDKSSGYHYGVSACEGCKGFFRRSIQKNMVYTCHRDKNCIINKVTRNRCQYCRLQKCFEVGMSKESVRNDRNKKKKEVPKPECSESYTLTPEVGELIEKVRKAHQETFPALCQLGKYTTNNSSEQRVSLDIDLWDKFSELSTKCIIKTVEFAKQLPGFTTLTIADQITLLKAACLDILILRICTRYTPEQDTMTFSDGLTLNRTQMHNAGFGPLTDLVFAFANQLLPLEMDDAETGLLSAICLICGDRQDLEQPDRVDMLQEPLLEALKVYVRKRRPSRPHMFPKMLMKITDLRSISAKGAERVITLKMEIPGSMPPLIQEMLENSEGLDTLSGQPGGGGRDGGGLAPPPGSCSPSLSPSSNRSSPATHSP
Chain of human Retinoic Acid Receptor gamma (RARg), RARG (gene 5916) (P13631 whole entry, looked up): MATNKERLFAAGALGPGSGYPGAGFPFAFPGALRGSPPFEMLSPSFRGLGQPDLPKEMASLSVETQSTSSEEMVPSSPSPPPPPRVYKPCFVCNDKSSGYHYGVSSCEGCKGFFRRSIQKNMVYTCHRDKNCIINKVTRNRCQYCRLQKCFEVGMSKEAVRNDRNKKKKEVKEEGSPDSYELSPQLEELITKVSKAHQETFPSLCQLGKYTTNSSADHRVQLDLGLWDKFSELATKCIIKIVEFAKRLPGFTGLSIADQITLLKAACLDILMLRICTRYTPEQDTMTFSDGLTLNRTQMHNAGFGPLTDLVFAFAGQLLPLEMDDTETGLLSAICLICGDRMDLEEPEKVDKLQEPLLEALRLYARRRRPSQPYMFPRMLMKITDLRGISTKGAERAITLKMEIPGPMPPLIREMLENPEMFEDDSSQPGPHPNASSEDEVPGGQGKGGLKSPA
Chain of Peroxisome proliferator-activated receptor gamma (Homo sapiens) (P37231 whole entry, looked up, the tested form may be a part): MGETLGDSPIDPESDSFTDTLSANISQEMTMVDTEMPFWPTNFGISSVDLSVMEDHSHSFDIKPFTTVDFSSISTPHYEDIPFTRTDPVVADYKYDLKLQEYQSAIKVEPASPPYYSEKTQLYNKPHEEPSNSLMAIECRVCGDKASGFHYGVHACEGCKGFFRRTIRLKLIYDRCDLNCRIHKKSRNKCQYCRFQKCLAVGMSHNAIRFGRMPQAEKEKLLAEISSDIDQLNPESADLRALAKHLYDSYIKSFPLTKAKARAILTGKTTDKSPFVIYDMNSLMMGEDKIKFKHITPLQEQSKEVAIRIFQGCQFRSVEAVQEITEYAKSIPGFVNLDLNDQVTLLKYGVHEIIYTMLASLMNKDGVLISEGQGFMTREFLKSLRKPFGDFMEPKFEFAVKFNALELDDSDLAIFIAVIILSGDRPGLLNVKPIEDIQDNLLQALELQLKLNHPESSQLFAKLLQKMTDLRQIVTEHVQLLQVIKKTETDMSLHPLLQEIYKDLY
Chain of Nuclear receptor subfamily 1 group I member 2 (Homo sapiens) (O75469 whole entry, looked up, the tested form may be a part): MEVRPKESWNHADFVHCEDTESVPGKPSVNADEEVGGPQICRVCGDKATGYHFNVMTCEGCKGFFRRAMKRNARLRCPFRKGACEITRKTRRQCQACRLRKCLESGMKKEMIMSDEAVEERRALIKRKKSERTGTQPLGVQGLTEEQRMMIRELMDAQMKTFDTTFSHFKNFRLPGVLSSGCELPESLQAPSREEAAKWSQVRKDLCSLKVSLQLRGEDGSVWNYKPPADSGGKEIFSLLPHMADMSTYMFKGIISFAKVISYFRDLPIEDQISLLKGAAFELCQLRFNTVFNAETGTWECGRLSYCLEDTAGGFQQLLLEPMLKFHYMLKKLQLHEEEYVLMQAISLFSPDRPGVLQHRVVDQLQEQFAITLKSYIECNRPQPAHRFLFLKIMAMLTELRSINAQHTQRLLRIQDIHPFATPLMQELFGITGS
Chain of human Peroxisome Proliferator-activated Receptor alpha (PPARa), PPARA (gene 5465) (Q07869 whole entry, looked up, the tested form may be a part): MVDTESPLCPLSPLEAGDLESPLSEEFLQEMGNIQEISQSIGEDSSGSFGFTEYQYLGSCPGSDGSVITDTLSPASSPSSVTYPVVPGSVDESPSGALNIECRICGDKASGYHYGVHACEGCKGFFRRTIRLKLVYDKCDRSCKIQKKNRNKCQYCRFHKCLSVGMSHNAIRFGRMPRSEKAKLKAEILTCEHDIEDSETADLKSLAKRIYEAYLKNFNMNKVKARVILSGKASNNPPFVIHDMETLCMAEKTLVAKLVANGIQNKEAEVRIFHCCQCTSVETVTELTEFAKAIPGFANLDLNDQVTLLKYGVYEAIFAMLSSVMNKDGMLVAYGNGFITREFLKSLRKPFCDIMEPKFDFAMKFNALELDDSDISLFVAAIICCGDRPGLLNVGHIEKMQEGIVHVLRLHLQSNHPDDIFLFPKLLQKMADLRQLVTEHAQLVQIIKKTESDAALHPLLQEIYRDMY

With `O=C(OCCc1ccccc1)c1ccccc1`, the compound was classed as inactive in assay [1], in assay [2], in assay [3] and in assay [4].

For the compound `CCCCCCCCCCCCC`, the call in assay [1], in assay [2], in assay [5] and in assay [6] was inactive.

`C1CCSC1`: the compound was classed as inactive in assay [1], in assay [2] and in assay [5].

For `Clc1cccnc1`, the compound was classed as inactive in assay [1], in assay [2], in assay [3], in assay [7] and in assay [4].

On to `Nc1ccc(Cl)c(N)c1`, for which the call in assay [1], in assay [2], in assay [3], in assay [7], in assay [5] and in assay [6] was inactive. The compound was called inactive in assay [4].

On to `COC(=O)C=Cc1ccccc1`, for which the result in assay [1], in assay [2], in assay [7], in assay [5] and in assay [4] was inactive.

As for `Cc1c[nH]c(=O)[nH]c1=O`, the outcome in assay [1], in assay [2], in assay [7], in assay [6] and in assay [4] was inactive.

A word on the AC50: it is the concentration at which the activity in the assay is half-maximal. As for `COC(=O)c1ccc(C(=O)OC)c(C(=O)OC)c1`, the concentration at half-maximal activity (AC50) was 12.6 µM (active) in assay [1] and 34.5 µM (active) in assay [5]. Moreover, the outcome in assay [2] and in assay [7] was inactive.

Consider `CC1=CC(C)C(C=O)CC1` (configuration not stated), for which the call in assay [1], in assay [2], in assay [3], in assay [7], in assay [5] and in assay [4] was inactive. In addition, the AC50 in assay [6] was 27.8 µM (active).

In the case of `Cc1ccc(C)c(OCCCC(C)(C)C(=O)O)c1`, the AC50 in assay [1] is 37.4 µM (active); in assay [6] it was 20.7 µM (active). Further, the compound was classed as inactive in assay [2], in assay [3] and in assay [4].

`c1ccc2cnccc2c1`: the call in assay [1], in assay [2], in assay [5] and in assay [6] was inactive.

As for `CCCCC/C=C\C/C=C\CCCCCCCC(=O)O`, the results for the AC50 in assay [1] and in assay [5] were 28.9 µM (active) and 11.9 µM (active), respectively. Moreover, the outcome in assay [2] and in assay [6] was inactive.

As for `CCCCCCCCCC[N+](C)(CCCCCCCCCC)CCC[Si](OC)(OC)OC`, the compound was called inactive in assay [1], in assay [2], in assay [5] and in assay [6].

For `C=C[C@@]1(C)CC(=O)[C@]2(O)[C@@]3(C)[C@@H](O)CCC(C)(C)[C@@H]3[C@H](O)[C@H](OC(C)=O)[C@@]2(C)O1`, the concentration at half-maximal activity (AC50) in assay [1] is 3.28 µM (active); in assay [5], 3.2 µM (active). For the same compound, the outcome in assay [2], in assay [3], in assay [7] and in assay [4] was inactive.
